# This is part of a sample that, as a whole, favours compounds with a hit. Of some 83,000 tested, about 20% had one in any assay.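 Method: cells in 96-well plates; compound added at one concentration; 48 h incubation; percent growth measured; values under 10 scored active.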 A number with no mark means an inactive call. Calls of active or inactive are those of the source.
# Tested on: IGROV1 ovarian
# Assay: NCI-60 one-dose screen, 48 h (100 = growth as untreated, 0 = no growth, -100 = all killed)
# Conditions: 10 µM unless noted
# Description: Growth inhibition of the IGROV1 human tumor cell line is measured as a screen for anti-cancer activity. Cells are grown in 96 well plates and exposed to the test compound for 48 hours. Compounds are tested at a single concentration, which is 10^-5 M for most compounds. The reported endpoint is percent growth (GI% or GIPRCNT), where numbers from 0 - 100% represent growth inhibition, and numbers from -100% - 0 represent cell death. For example, a value of 40 represents 60% growth inhibition. A value of 0 means no net growth occurred over the course of the experiment. A value of -40 indicates 40% of cells at the beginning of the experiment died by the end of the experiment. A value of -100 means all cells are dead at the end of the experiment.
# NCI-60 Human Tumor Cell Lines Screen was performed using the standard one-dose NCI protocol, which is described in more detail at https://dtp.cancer.gov/discovery_development/nci-60/default.htm.
# Compounds with GIPRCNT values below 10 were considered active. Activity score was based on GIPRCNT using the following formula: […]
# Score is 0 for GIPRCNT values of 100 or above, 50 for GIPRCNT values of 0, and 100 for GIPRCNT values of -100.
row,SMILES,growth
1,COc1ccc(C2=CC(c3cc(OC)c(OC)c(OC)c3)NC(=O)N2)cc1OC (stereo not given),-17.7% (active)
2,COc1cccc(-c2nc3sccn3c2-c2ccnc(NCCCNS(=O)(=O)c3ccc(F)cc3)c2)c1,29.7%
3,O=C(CSC1CCc2ccccc21)N/N=C/c1ccccc1O (stereo not given),27.4%
4,NC1=NC(SCc2ccccc2CCl)c2ncn(Cc3ccccc3CCl)c2N1 (stereo not given),-26.3% (active)
5,CCOC(=O)CC(=O)OC,111%
6,N#Cc1c(Nc2ccccc2)nc2n(c1=O)-c1ccccc1Sc1ccccc1-2,64.1%
7,COc1cc(C(=O)/C=C/c2ccc3nc(-c4cc(F)cc(F)c4)sc3c2)cc(OC)c1OC,96.6%
8,C=C1C(=O)O[C@H]2[C@H]1CC/C(Cn1cc(CNC(=O)Cc3cn(C(=O)c4ccc(Cl)cc4)c4ccc(OC)cc34)nn1)=C\CC[C@@]1(C)O[C@@H]21,-18.7% (active)
9,O=C(/C=C/c1ccccc1)c1cccc(O)c1,82%
10,Oc1ccc2cc(Br)ccc2c1-c1c(O)ccc2cc(Br)ccc12,28%
11,COc1ccc(-c2ccc(-c3ccc(C(=N)N)s3)s2)cc1Cl,5.34% (active)
12,Cc1cc(N/N=C/c2nc(-c3ccccc3)oc2C)c2cc(Cl)ccc2n1,-83.7% (active)
13,COc1ccc(-n2c(=O)sc3c(Cl)nc(C)nc32)c(OC)c1,28.8%
14,CCOC(=O)CN1/C(=N/c2sc3c(c2C(=O)OCC)CCN(C(=O)OCC)C3)SC(=O)/C1=C\C(=O)OC,92.1%
15,CCCCCCCCCCCCNC(=O)[C@H]1CSC(c2ccsc2)N1 (stereo not given in full),-66.7% (active)
16,Cc1ccc2ccccc2c1C[n+]1ccccc1,101%
17,CC1=C(C#N)C(=O)NC(C)C1 (stereo not given),105%
18,O=S(=O)(NCCNc1nccc(-c2c(-c3cccc(O)c3)nc3sccn23)n1)c1ccc(F)cc1,63.7%
19,COc1ccc(C2C=C(c3ccc(N)cc3)N=C3SC=CN32)cc1OC (stereo not given),101%
20,CCCCN(CCCC)C(=O)CC,115%

row,SMILES,growth
1,O=[N+]([O-])c1ccc(OCCCOc2ccccc2)cc1,94.5%
2,C=C[C@@H]1C[C@@H]2Cc3ccccc3N1O2,121%
3,CN(C)c1cccc2c(S(=O)(=O)/N=C(\N)Nc3nc4ccccc4s3)cccc12,51.7%
4,CC12CCCC(CC(=O)c3[nH]c4ccccc4c31)C2 (stereo not given),24.6%
5,CCc1ccc(-c2ccc(=O)n(-c3ccc(S(N)(=O)=O)cc3)n2)cc1,-5.72% (active)
6,CC(=O)c1cc2c(N)c(C(=O)Nc3cccc4c3OCCO4)sc2nc1C,101%
7,COc1ccc2c(c1)[nH]c(=O)c1c3cc(C)c(C)cc3cn21,-21.7% (active)
8,Cc1ccc(S(=O)(=O)Nc2c(Br)cc(Br)cc2C(N)=O)cc1,104%
9,CCN(CC)CCCC(C)Nc1c2ccc(Cl)cc2nc2cc(OC)c(OC)cc12 (stereo not given),24.3%
10,COc1ccc(N2CCN(Cc3cc(C(=O)/C=C/c4c[nH]c5ccccc45)ccc3O)CC2)cc1,109%
11,COc1ccc(Nc2ncccc2C(=O)NCc2cn(Cc3cccc(Oc4ccccc4)c3)nn2)c(OC)c1,48%
12,CCCCCCCC/C=C/CCCCCCCC1=NC(C)(C)CN1C(C)(C)CO,1.53% (active)
13,O=S(=O)(NCCCNc1nccc(-n2ccc3cccnc32)n1)c1cccc(C(F)(F)F)c1,107%
14,Nc1nc(-c2ccccc2)c(CCCOc2ccc(NC(=O)CBr)cc2)c(=O)[nH]1,125%
15,CC(C)(C)n1cc(-c2ccnc(NCCCNS(=O)(=O)c3cccc(F)c3)c2)c(-c2cccc(O)c2)n1,58.8%
16,CCCCCCCCCCCCCCCCCCNC(=O)[C@H]1CSC(c2ccc(OC)cc2O)N1 (stereo not given in full),60.1%
17,CC(C)(C)c1[nH]nc2c1C(c1cc3ccccc3[nH]c1=O)Nc1cc(C(=O)Nc3ccc(Cl)cc3)ccc1N2 (stereo not given),59.6%
18,NC(=O)c1c(NC(=S)Nc2ccc(OC(F)(F)F)cc2)sc2c1CCC1(C2)OCCO1,96.3%
19,CC(=O)Oc1csc(N(C(C)=O)c2cc(C(=O)O)cc(C(=O)O)c2)n1,101%
20,C=C1CCC2C3(C)COC(C)(C)OC3CCC2(C)C1C/C=C1/C(=O)OCC1Oc1ccccc1OC (stereo not given),76.2%

# From PubChem BioAssay (NCI)
